The structures appear in SMILES notation. Inconclusive results are not listed. Active and inactive are the calls of the source. The call rests on the fitted dose curve; in most records, active means well fitted inhibition curve with a large enough effect; inconclusive means small, poorly fitted or top-dose-only effect; inactive means flat fitted curve, though single readings scatter.

Experiment in all cases: qHTS profiling for inhibitors of Plasmodium falciparum proliferation (AID 504749); further: nearly all actives have a fitted effect of over 60% in size
What all share (settings): P. falciparum in erythrocytes, SYBR Green DNA, 72 h; series mostly up to 28.7 µM
(Quantitative high-throughput screening tests each substance at several concentrations.)

Test [1] has as its system 7G8. The method in brief:
(§1)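 SYBR Green fluorescence (ex 485 nm, em 535 nm) reports parasite DNA after 72 h compound exposure of infected red cells at 0.3% parasitemia, 2.5% hematocrit; signal normalized to 0.29 uM artemisinin and vehicle wells.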

Test [2] deals with ATS95. A digest of the protocol: as §1
Test [3] relates to CP201. The method in brief:
as §1

For test [4], the system named is CP203. The method in brief:
as §1

In test [5] the test system is CP250. A digest of the protocol:
as §1

The subject of test [6] is CP256. The method in brief:
as §1

The subject of test [7] is CP262. A digest of the protocol:
as §1

In test [8] the test system is CP265. The method in brief: as §1
For test [9], the system named is CP269. A digest of the protocol:
as §1

The subject of test [10] is CP315. The method in brief: as §1
Test [11] deals with CP325. The method in brief:
as §1

Test [12] has as its system CP329. A digest of the protocol: as §1
Test [13] deals with DIV30. A digest of the protocol: as §1
Test [14] has as its system ECU. A digest of the protocol:
as §1

Test [15] has as its system N140. A digest of the protocol: as §1
Test [16] deals with PAD. A digest of the protocol: as §1
Test [17] deals with PC15. The method in brief: as §1
In test [18] the test system is SC27B. The method in brief:
as §1

Test [19] deals with TAB113. The method in brief: as §1
Test [20] deals with TAB165. The method in brief:
as §1
Potency means the concentration at half of the fitted maximal effect.

Take `O=c1[nH]c(=O)n(C2C[C@H](O)[C@@H](CO)O2)cc1C(F)(F)F` (stereo partly drawn): the Potency entry in [1], in test [2], in [3], in test [4], in [5] and in test [6] was “inactive” throughout. For the same compound, the Potency entry in test [7], in test [8], in test [9], in [10], in test [11] and in [12] was “inactive” throughout. For the same compound, the Potency result in test [13], in test [14], in test [15], in test [16], in test [17] and in [18] was “inactive” in each case. Moreover, the Potency result in [19] and in [20] was “inactive” each time.

For `CNC(=O)C(N)CSC(C)C1=C(C)c2cc3[n-]c(cc4nc(cc5[n-]c(cc1n2)c(C)c5CCC(=O)O)C(CCC(=O)O)=C4C)c(C)c3C(C)SCC(N)C(=O)NC.[Fe+2]` (stereo not drawn), the Potency entry in test [1], in test [2], in test [3], in test [4], in test [5] and in test [6] was “inactive” throughout. For the same compound, the Potency result in test [7], in test [8], in [9], in test [10], in test [11] and in [12] was “inactive” each time. In addition, the Potency result in test [13], in test [14], in [15], in test [16], in test [17] and in [18] was “inactive” each time. Moreover, the Potency entry in test [19] and in test [20] was “inactive” each time.

Consider `CC1OC(OCC2OC(Oc3c(-c4ccc(OCCO)c(OCCO)c4)oc4cc(OCCO)cc(O)c4c3=O)C(O)C(O)C2O)[C@@H](O)C(O)C1O` (stereo partly drawn), for which the Potency entry in test [1], in [2], in [3], in [4], in test [5] and in [6] was “inactive” in each case. Besides, the Potency entry in [7], in test [8], in test [9], in [10], in test [11] and in [12] was “inactive” throughout. Besides, the Potency entry in test [13], in [14], in [15], in test [16], in test [17] and in test [18] was “inactive” each time. Moreover, the Potency entry in [19] and in test [20] was “inactive” in each case.

Turning to `CCCCCCCCCCCC(=O)OCC(O)C1OCC(O)C1O` (stereo not drawn), the Potency entry in test [1], in [2], in test [3], in test [4], in [5] and in test [6] was “inactive” throughout. For the same compound, the Potency entry in [7], in test [8], in [9], in [10], in [11] and in [12] was “inactive” each time. In addition, the Potency result in test [13], in test [14], in test [15], in [16], in test [17] and in test [18] was “inactive” throughout. Also, the Potency entry in [19] and in test [20] was “inactive” each time.

For the compound `CC(=O)NC1[C@H](O)C[C@@](O)(C(=O)O)O[C@H]1[C@H](O)[C@H](O)CO` (stereo partly drawn), the Potency result in test [1], in test [2], in test [3], in test [4], in test [5] and in [6] was “inactive” in each case. Further, the Potency result in [7], in test [8], in test [9], in test [10], in [11] and in test [12] was “inactive” throughout. For the same compound, the Potency result in test [13], in [14], in test [15], in test [16], in test [17] and in test [18] was “inactive” throughout. Further, the Potency entry in test [19] and in test [20] was “inactive” each time.

Turning to `CCN1CCN(C(=O)NC(C(=O)NC2C(=O)N3C(C(=O)O)=C(CSc4nnnn4C)CSC23)c2ccc(O)cc2)C(=O)C1=O` (stereo not drawn), the Potency entry in test [1], in test [2], in test [3], in test [4], in test [5] and in test [6] was “inactive” each time. The Potency entry in test [7], in test [8], in [9], in test [10], in test [11] and in test [12] was “inactive” each time. For the same compound, the Potency entry in [13], in test [14], in [15], in test [16], in test [17] and in test [18] was “inactive” each time. For the same compound, the Potency entry in [19] and in test [20] was “inactive” in each case.

Take `O=C1NC(=O)C2C3C=CC(C3)C12` (stereo not drawn): the Potency result in test [1], in test [2], in test [3], in [4], in test [5] and in [6] was “inactive” each time. Besides, the Potency entry in test [7], in test [8], in test [9], in test [10], in test [11] and in test [12] was “inactive” each time. In addition, the Potency entry in [13], in test [14], in test [15], in [16], in test [17] and in [18] was “inactive” in each case. Further, the Potency result in test [19] and in test [20] was “inactive” each time.

`OC[C@@H]1O[C@](CO)(O[C@H]2O[C@H](CO)[C@@H](O)[C@H](O)[C@H]2O)[C@H](O)[C@H]1O`: the Potency result in test [1], in [2], in test [3], in test [4], in test [5] and in test [6] was “inactive” in each case. Moreover, the Potency result in test [7], in [8], in test [9], in test [10], in test [11] and in test [12] was “inactive” in each case. Further, the Potency result in [13], in test [14], in [15], in [16], in [17] and in [18] was “inactive” in each case. Moreover, the Potency result in [19] and in test [20] was “inactive” throughout.

`OCC1O[C@H](Oc2ccc(O)cc2)C(O)C(O)C1O` (stereo partly drawn): the Potency entry in [1], in [2], in [3], in test [4], in [5] and in test [6] was “inactive” each time. For the same compound, the Potency entry in test [7], in [8], in [9], in [10], in test [11] and in test [12] was “inactive” throughout. For the same compound, the Potency result in test [13], in [15], in [16], in [17], in test [18] and in test [19] was “inactive” throughout. Moreover, in [20], the Potency entry is “inactive”.

In the case of `CC1(C)SC2C(NC(=O)C(C(=O)O)c3ccccc3)C(=O)N2C1C(=O)O` (stereo not drawn), the Potency result in [1], in test [2], in [3], in test [4], in test [5] and in test [6] was “inactive” each time. Also, the Potency result in [7], in [8], in test [9], in test [10], in test [11] and in [12] was “inactive” throughout. For the same compound, the Potency entry in test [13], in test [14], in test [15], in test [16], in test [17] and in [18] was “inactive” in each case. Besides, the Potency entry in test [19] and in test [20] was “inactive” each time.

`COc1cc2c(cc1O)CCN[C@@]21CS[C@H]2c3c(OC(C)=O)c(C)c4c(c3C(COC1=O)N1C2C2c3c(cc(C)c(OC)c3O)CC([C@@H]1O)N2C)OCO4` (stereo partly drawn): the Potency in test [1] was 0.0003 µM (active); in test [2] it was 0.0009 µM (active); in test [3], 0.0013 µM (active); in test [4] it was 0.0004 µM (active); in [5] it was 0.004 µM (active); in test [6] it was 0.0056 µM (active). Further, the Potency was 0.0005 µM (active) in test [7]; 0.0045 µM (active) in [8]; 0.0005 µM (active) in test [9]; 0.0015 µM (active) in test [10]; 0.0005 µM (active) in test [11]; 0.0005 µM (active) in test [12]. In addition, the Potency in test [13] was 0.0015 µM (active); in [14], 0.0008 µM (active); in test [15], 0.001 µM (active); in test [17], 0.0011 µM (active); in [18], 0.0008 µM (active); in [19], 0.0009 µM (active). The Potency in test [20] was 0.001 µM (active).

With `C=CC1CN2CCC1CC2[C@@H](O)c1ccnc2ccc(OC)cc12` (stereo partly drawn), the Potency was 0.0501 µM (active) in test [1]; 0.251 µM (active) in [2]; 1.07 µM (active) in [3]; 0.426 µM (active) in test [4]; 0.891 µM (active) in test [5]; 0.891 µM (active) in [6]. In addition, the Potency in test [7] was 0.338 µM (active); in test [8], 0.355 µM (active); in [9], 0.601 µM (active); in test [10], 0.953 µM (active); in test [11], 0.478 µM (active); in [12] it was 0.953 µM (active). Also, the Potency in [13] was 0.338 µM (active); in test [14] it was 0.112 µM (active); in [15], 0.316 µM (active); in test [16], 0.251 µM (active); in test [17], 0.0891 µM (active); in [18] it was 0.891 µM (active). In addition, the Potency in test [19] was 0.355 µM (active); in test [20], 0.251 µM (active).
